Test results taken from the supplement of paper PMC3545927.
This is one part of the list. The true hit rate is not given.

Target: furin, P09958
Assay: furin cleavage Z-score vs untreated control; higher = more cleavage, active = 3.5 or more, inactive = 1 or less, 8 variable residues between constant flanks
In short: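 Furin cleavage was scored on 8-mer peptides joined to a cDNA oligonucleotide and bound to magnetic beads at the N-terminus. Digestion with purified furin (1:10 enzyme:substrate, 0.01 ml, 50 mM HEPES pH 7.5, CaCl2, NaCl) lasted 7.5, 15 or 30 min. Freed DNA was tagged with adapters by PCR, sequenced and counted; the cleavage Z-score is the lowess-adjusted log count versus furin-free reactions, scaled by median absolute deviation.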

Chain of furin, P09958 (P09958 whole entry): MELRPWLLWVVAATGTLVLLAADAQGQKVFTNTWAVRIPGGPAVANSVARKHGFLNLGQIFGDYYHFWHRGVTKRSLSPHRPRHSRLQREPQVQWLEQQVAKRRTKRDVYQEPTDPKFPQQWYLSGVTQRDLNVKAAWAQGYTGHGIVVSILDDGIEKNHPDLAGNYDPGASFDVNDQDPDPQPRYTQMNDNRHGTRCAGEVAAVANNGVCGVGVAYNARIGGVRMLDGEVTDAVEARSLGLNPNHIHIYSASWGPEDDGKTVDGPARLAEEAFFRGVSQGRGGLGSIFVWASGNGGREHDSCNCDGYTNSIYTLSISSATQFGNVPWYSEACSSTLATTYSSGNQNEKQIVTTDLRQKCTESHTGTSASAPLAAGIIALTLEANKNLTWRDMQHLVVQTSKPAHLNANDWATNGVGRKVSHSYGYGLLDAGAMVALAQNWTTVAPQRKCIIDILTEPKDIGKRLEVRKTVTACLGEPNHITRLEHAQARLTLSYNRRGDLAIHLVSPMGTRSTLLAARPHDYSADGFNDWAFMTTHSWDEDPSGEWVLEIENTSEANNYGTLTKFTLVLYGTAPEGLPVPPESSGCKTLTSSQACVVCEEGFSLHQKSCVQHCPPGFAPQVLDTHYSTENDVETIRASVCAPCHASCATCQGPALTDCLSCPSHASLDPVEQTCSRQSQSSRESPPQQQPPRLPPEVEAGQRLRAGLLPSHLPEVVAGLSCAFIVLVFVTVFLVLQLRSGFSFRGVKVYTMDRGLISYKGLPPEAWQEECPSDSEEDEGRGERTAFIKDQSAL

Sequence	furin cleavage Z-score (7.5 min)	furin cleavage Z-score (15 min)	furin cleavage Z-score (30 min)
CAMEECSQHVAGNASASA [HC1770]	0.37 (inactive)	-0.816 (inactive)	0.885 (inactive)
CAGLAGAAIGAGNASASA [HC1077]	0.0949 (inactive)	-0.583 (inactive)	-1.05 (inactive)
CATTPCSGSRAGNASASA [HC1933]	-1.1 (inactive)	1.02	0.7 (inactive)
CAEWVVCCSMAGNASASA [HC2128]	-0.594 (inactive)	0.0553 (inactive)	0.122 (inactive)
CARKRRGGPSAGNASASA [FS-2564]	3.55 (active)	5.66 (active)	4.4 (active)
CARKHPDATYAGNASASA [HC454]	-0.794 (inactive)	-0.15 (inactive)	-3 (inactive)
CANKRRGGTAAGNASASA [WN5]	-0.513 (inactive)	-0.365 (inactive)	0.516 (inactive)
CARKRRTATYAGNASASA [FS-2977]	4.55 (active)	6.85 (active)	6.75 (active)
CARKRRTGFGAGNASASA [FS-2978]	-1.31 (inactive)	1.08	1.25
CARKRRCSLSAGNASASA [FS-1829]	4.81 (active)	7.32 (active)	6.54 (active)
CATDVVCCSMAGNASASA [HC2118]	1.2	0.0514 (inactive)	-0.681 (inactive)
CAFIPVENLEAGNASASA [HC758]	-2.14 (inactive)	-0.887 (inactive)	-1.28 (inactive)
CAMEECSVHLAGNASASA [HC1730]	-0.159 (inactive)	-0.406 (inactive)	0.608 (inactive)
CAEPRRSRRKAGNASASA [FS-23]	3.35	6.04 (active)	5.36 (active)
CAEPLRKKKKAGNASASA [FS-1320]	-0.899 (inactive)	-0.615 (inactive)	-0.879 (inactive)
CARRRRKQRKAGNASASA [FS-2791]	2.34	4.43 (active)	4.61 (active)
CACRRRRRRKAGNASASA [FS-583]	7.53 (active)	8.14 (active)	6.13 (active)
CAMDYRGRRKAGNASASA [FS-1544]	-0.964 (inactive)	-0.642 (inactive)	0.39 (inactive)
CARQGRSGQKAGNASASA [FS-2063]	-0.381 (inactive)	0.885 (inactive)	-0.813 (inactive)
CAEPHRRRRKAGNASASA [FS-415]	4.43 (active)	5.99 (active)	6.78 (active)
CAVYHGAGTRAGNASASA [HC701]	-1.21 (inactive)	-0.779 (inactive)	-0.813 (inactive)
CALLMCAVHPAGNASASA [HC598]	-0.584 (inactive)	-1.05 (inactive)	-0.438 (inactive)

Sequence	furin cleavage Z-score (7.5 min)	furin cleavage Z-score (15 min)	furin cleavage Z-score (30 min)
CALERRSVYTAGNASASA [FS-1986]	-0.7 (inactive)	0.537 (inactive)	-0.997 (inactive)
CAKTPCSGSWAGNASASA [HC1834]	-1.42 (inactive)	-1.89 (inactive)	-1.1 (inactive)
CAQREVPCHRAGNASASA [HC2442]	1.83	1.74	0.0102 (inactive)
CALMRRRRRKAGNASASA [FS-1599]	8.11 (active)	10.6 (active)	8.59 (active)
CAWTVYHGAGAGNASASA [HC700]	-0.0993 (inactive)	1.58	1.31
CASTPCSAHSAGNASASA [HC2577]	-0.571 (inactive)	0.484 (inactive)	1.4
CAIKKRSLRSAGNASASA [FS-1345]	6.68 (active)	5.55 (active)	5.16 (active)
CASTVRSLRSAGNASASA [FS-566]	2.72	4.24 (active)	4.81 (active)
CARRRKSASDAGNASASA [FS-2074]	-0.354 (inactive)	-0.175 (inactive)	0.845 (inactive)
CAEVPCHRPIAGNASASA [HC2404]	0.502 (inactive)	-0.467 (inactive)	1.19
CAVVCCSQSYAGNASASA [HC2062]	1.31	2.95	0.942 (inactive)
CALSHRSKRSAGNASASA [FS-1031]	12.7 (active)	12.6 (active)	11.4 (active)
CARTHRSKRSAGNASASA [FS-957]	11.6 (active)	11.5 (active)	8.26 (active)
CARHRRILQAAGNASASA [FS-2025]	-0.809 (inactive)	0.0867 (inactive)	-0.324 (inactive)
CARRRRDLQAAGNASASA [FS-2075]	8.41 (active)	10.5 (active)	8.73 (active)
CARRRGDSRGAGNASASA [HC732]	-0.828 (inactive)	-0.656 (inactive)	-0.847 (inactive)
CARRRRDTHFAGNASASA [FS-2785]	8.52 (active)	11.4 (active)	10.2 (active)
CARRRRRPGGAGNASASA [FS-3065]	-0.191 (inactive)	-1.18 (inactive)	-0.53 (inactive)
CARRRRDHHMAGNASASA [FS-1838]	7.82 (active)	8.82 (active)	7.36 (active)
CARRRKDDYAAGNASASA [FS-2073]	0.651 (inactive)	0.661 (inactive)	-1.05 (inactive)
CARRRRDLGGAGNASASA [FS-1866]	3.6 (active)	2.23	1.75
